A selection: hits, their analogues and other compounds. The true share with any hit is near 1.5%.
HGIII-sPLA2 inh = Blocks human group III sPLA2 activity; Q9NZ20; QFRET BODIPY PC-A2 liposome hydrolysis, fluorescence; inhibition, % at 12.2 µM; actives 0.56% (n = 370,000);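 active = inhibition above mean plus 3 SD of compounds lying within the high and low control bounds, cut at about 19% in these data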;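 also: 0% = median of test compound wells and 100% = no enzyme DMSO wells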
Target sequence (Q9NZ20 whole entry, looked up): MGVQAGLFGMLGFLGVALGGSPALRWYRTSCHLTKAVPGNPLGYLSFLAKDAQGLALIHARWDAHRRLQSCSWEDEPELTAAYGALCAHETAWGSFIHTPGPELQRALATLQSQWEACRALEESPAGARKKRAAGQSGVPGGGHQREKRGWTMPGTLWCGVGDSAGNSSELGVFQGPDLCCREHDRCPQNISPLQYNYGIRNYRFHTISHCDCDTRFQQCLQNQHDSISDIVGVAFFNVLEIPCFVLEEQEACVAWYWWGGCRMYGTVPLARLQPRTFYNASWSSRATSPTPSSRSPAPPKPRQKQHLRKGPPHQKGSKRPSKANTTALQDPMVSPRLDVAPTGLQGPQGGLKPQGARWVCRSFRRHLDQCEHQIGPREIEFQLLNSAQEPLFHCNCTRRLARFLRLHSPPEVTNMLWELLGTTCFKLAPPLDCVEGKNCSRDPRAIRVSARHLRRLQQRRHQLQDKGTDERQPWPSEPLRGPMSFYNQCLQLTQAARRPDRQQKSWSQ
PLC-gamma1 inh = PLC-gamma1 (human) inhibition, primary screen. P19174. purified PLC-gamma1, fluorogenic substrate, fluorescence. inhibition, % at 12.2 µM. actives 0.84% (n = 370,000). AID 720700; in the data active = inhibition above about 9.5%
DAGLB inh = diacylglycerol lipase beta (human) inhibition | Q8NCG7 | HEK293T DAGLB membrane lysate, EnzChek fluorogenic substrate | inhibition, % at 5.17 µM | actives 0.059% (n = 340,000) | AID 504411; in the data active = inhibition above about 34%;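 also: 0% = enzyme with vehicle and 100% = wells lacking enzyme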
PLCb3 inh = PLC-beta3 (human) inhibition, primary screen; actives 0.18% (n = 370,000); Purified PLC-beta3, fluorogenic substrate, fluorescence; Q01970; inhibition, % at 12.2 µM;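 also: 0% = median of compound wells on plate and 100% = full blocker control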
PLCgamma1 ctr = inhibits human PLC-gamma1 in PLC-beta3 counter-screen; shares compounds with PLC-gamma1 inh; purified PLC-gamma1, fluorogenic substrate, fluorescence; inhibition, % at 12.3 µM; actives 3.1% (n = 3,300); AID 743258; in the data active = inhibition above about 9.5%
PLCbeta3 conf = human PLC-beta3 inhibition, confirmation. actives 1% (n = 3,300). inhibition, % at 12.3 µM. purified PLC-beta3, fluorogenic substrate fluorescence. AID 743261. shares compounds with PLC-gamma1 inh
The depositor's hits bear a star; i = inactive; · = no result shown. Rule as the data show it, unless noted: active = inhibition above about 11%; inactive = the rest.

SMILES	HGIII-sPLA2 inh	PLC-gamma1 inh	DAGLB inh	PLCb3 inh	PLCgamma1 ctr	PLCbeta3 conf
C[C@@H]1CN([C@@H](C)CO)C(=O)c2cccc(NC(=O)Nc3cccc4ccccc34)c2O[C@H]1CN(C)S(=O)(=O)c1ccc2c(c1)OCCO2	-23	-18	·	-17	·	·
O=C(NCCc1nc2ccccc2[nH]1)c1ccc(Cl)c([N+](=O)[O-])c1	7	7	1	1	·	·
COc1ccccc1N(CC(=O)Nc1cccc(C(F)(F)F)c1)S(C)(=O)=O	-10	1	-2	-1	·	·
O=C(c1cnc(-c2ccccc2)s1)c1ccc(Cl)cc1Cl	-2	9.7*	-15	2	-2	-2
CCOc1ccccc1OCC(=O)NC1CCCCC1	-1	11*	-1	4	-3	0
Cc1ccc(S(=O)(=O)CNC(=S)c2cccc(C)c2)cc1	10	0	-4	2	·	·
COc1ccc(OCC(=O)NC2CCCCCCC2)cc1	6	11*	-4	-4	-3	-2
COc1ccc(CNC(=O)C[C@H]2C(=O)N(Cc3ccc(OC)cc3)C[C@@H]2Cc2ccccc2)cc1	-15	11*	-2	5	6	7
COc1ccc(C(=O)C2(C(=O)NCc3ccccc3)CC(c3ccccc3C(F)(F)F)=NO2)cc1 (stereo not drawn)	-8	-3	·	0	·	·
CCN(C[C@H]1[C@@H](c2ccc(C3=CCCC3)cc2)[C@H](CO)N1C(=O)c1cccnc1)S(=O)(=O)c1ccccc1[N+](=O)[O-]	-16	0	·	0	·	·
Cc1ccccc1C1CCC2(CCC(=O)N2CC[C@@H](O)c2ccccc2)CC1 (stereo partly drawn)	-1	0	·	-2	·	·
CC(C)(C)c1ccc(/C=N/OCC(=O)NCc2ccc(F)cc2)cc1	-9	13*	-13	2	-10	-6
COc1cccc(N2CCN(C(=O)Cn3c(=O)oc4ccccc43)CC2)c1	-1	9.8*	-3	-2	-3	-6
COc1cccc(NC(=O)N2CC[C@@H]3[C@H]2c2cc(-c4cccc(C#N)c4)ccc2N(C)[C@@H]3CO)c1	-7	i	·	i	·	·
COC(=O)C1(C)NC(c2ccc(O)cc2)C2C(=O)N(c3ccccc3)C(=O)C21 (stereo not drawn)	10	-2	-3	-6	·	·
CCCC1CCC2(CC1)CCC2OC(=S)NCc1cccc(OC)c1 (stereo not drawn)	-13	-3	·	-4	·	·
O=C(NNC(=O)c1csc(-c2ccccc2)n1)c1ccccc1	1	4	·	11*	-10	-5
Cc1ccc2cc(C#N)c(SCC(=O)N3CCCc4ccccc43)nc2c1	3	1	0	1	·	·
CC(C)C[C@H](NC1(C(=O)NCCc2c[nH]c3ccccc23)CCC1)C(=O)NCCCc1ccccc1	-43	13*	·	7	-7	-4
O=C(CSc1ccc(-c2cccc([N+](=O)[O-])c2)nn1)N1CCCCC1	11	14*	-1	0	-2	3
Cc1cc(C)cc(C(=O)OCCCN(C)C2CN(Cc3cn(Cc4ccccc4Cl)nn3)S(=O)(=O)C2)c1 (stereo not drawn)	-31	2	·	-2	·	·
O=C(NCC1CCCO1)c1nnc(Cc2ccc(F)cc2)o1 (stereo not drawn)	4	11*	-2	7	-9	-5
O=[N+]([O-])c1ccc(Nc2ccccc2O)c([N+](=O)[O-])c1	-32	9.5*	14	5	1	-1
CSc1ccc(C=NNC(=O)c2cc(-c3ccc(Cl)cc3)n[nH]2)cc1	-2	-18	·	-21	·	·
COc1ccccc1NC(=O)c1cc2c(cc1Cl)N1CCCCCC1=NS2(=O)=O	7	12*	2	10	-4	-1
SMILES	HGIII-sPLA2 inh	PLC-gamma1 inh	DAGLB inh	PLCb3 inh	PLCgamma1 ctr	PLCbeta3 conf
CCCn1c(SCC(=O)N2CCCc3ccccc32)nnc1-c1ccccn1	5	12*	0	4	0	-2
CCCCNS(=O)(=O)CC1NCc2cc(F)ccc21 (stereo not drawn)	7	-5	·	-5	·	·
O=C(O)c1ccccc1SCc1nc2ccccn2c1Br	3	-5	0	-13	·	·
O=C(O)c1cccc(Nc2ccncc2[N+](=O)[O-])c1	4	11*	0	6	-8	-2
CCN(CC)S(=O)(=O)c1cccc(-c2nnc(SCC(N)=O)n2CCc2ccccc2)c1	14	12*	1	7	7	4
CC(C)C(=O)N[C@H]1[C@H](O)CCC[C@]12C(=O)N(Cc1ccccc1)c1ccccc12	1	1	·	1	·	·
CN(C)c1cccc(/C=C2\CC3(OC(=O)c4ccccc4)CCCN2C3)c1 (stereo not drawn)	14	0	·	-11	·	·

Bioassay records deposited in PubChem by The Scripps Research Institute Molecular Screening Center.
